Test results: PubChem BioAssay (EPA / NIEHS)
Inconclusive results are not listed. Calls of active or inactive are those of the source. The calls were made as follows: active = hit-call score of the fitted dose curve at least 0.9, where 1 is the maximum; inconclusive = response in the unintended direction; inactive = score below 0.9.

These molecules were tested against Nuclear receptor subfamily 1 group I member 2 (Homo sapiens) (UniProt O75469) (assay: ATG_PXR_TRANS: Attagene TRANS-FACTORIAL HepG2 Assay for human Pregnane X Receptor (PXR) (AID 2283008)).
Sequence of Nuclear receptor subfamily 1 group I member 2 (Homo sapiens) (O75469 whole entry, looked up): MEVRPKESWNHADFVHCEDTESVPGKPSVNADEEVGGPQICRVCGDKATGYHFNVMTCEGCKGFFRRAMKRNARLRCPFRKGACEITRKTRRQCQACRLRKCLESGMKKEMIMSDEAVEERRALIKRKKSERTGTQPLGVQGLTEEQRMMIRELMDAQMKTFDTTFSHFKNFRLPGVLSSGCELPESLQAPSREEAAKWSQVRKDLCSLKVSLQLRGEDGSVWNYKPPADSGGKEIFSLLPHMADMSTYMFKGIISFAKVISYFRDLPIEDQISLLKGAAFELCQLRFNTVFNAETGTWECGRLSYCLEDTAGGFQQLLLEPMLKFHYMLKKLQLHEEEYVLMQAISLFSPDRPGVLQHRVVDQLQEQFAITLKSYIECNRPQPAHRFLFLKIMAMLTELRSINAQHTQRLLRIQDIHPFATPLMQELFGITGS
Procedure: ATG_TRANS is a cell-based, multiplexed-readout assay that uses HepG2, a human liver cell line, with measurements taken at 24 hours after chemical dosing in a 24-well plate.ATG_PXR_TRANS is one of 30 assay component(s) measured or calculated from the ATG_TRANS assay. It is designed to make measurements of mRNA induction, a form of inducible reporter, as detected with fluorescence intensity signals by Reverse transcription polymerase chain reaction (RT-PCR) and Capillary electrophoresis technology.Data from the assay component ATG_PXR_TRANS was analyzed into 1 assay endpoint. This assay endpoint, ATG_PXR_TRANS, was analyzed in the positive analysis fitting direction relative to DMSO as the negative control and baseline of activity. Using a type of inducible reporter, measures of mRNA for gain-of-signal activity can be used to understand the reporter gene at the transcription factor-level as they relate to the gene NR1I2. Furthermore, this assay endpoint can be referred to as a primary readout, because this assay has produced multiple assay endpoints where this one serves a reporter gene function. To generalize the intended target to other relatable targets, this assay endpoint is annotated to the nuclear receptor intended target family, where the subfamily is non-steroidal.
Human liver HepG2 cells are transiently transfected with multiple reporter transcription units (MRTUs) in 6-well plates using FuGene 6 reagent (Roche; 3 ml FuGene/1 mg DNA). The MRTU constructs are regulated by a cis-regulating element (promoter). […] A major difference between the CIS and TRANS system is that in CIS activities of endogenous TFs are measured, whereas the TRANS assay evaluates changes in activities of exogenous, chimeric NR-Gal4 proteins. […] At the end of 24 hour incubation, total RNA was isolated using TriZol reagent (Invitrogen). The isolated RNA is then reverse-transcribed using oligo(dT) primer and Mo-MLV reverse transcriptase (Invitrogen) with DNAse I (Ambion) treatment for 30 min. The one-tenth of the produced cDNA was amplified by PCR using Taq DNA polymerase (Invitrogen) and two reporter sequence-specific primers. The PCR products were fluorescently labeled by primer extension with 6-arboxyfluorescein (6-FAM) 5'-labeled reporter sequence-specific primer (2 min at 95 C, 20 s at 68 C and 10 min at 72 C) and these products were digested with 5U of HpaI (New England Biolabs) for 2h at 37 C. The fragments were purified using Qiaquick PCR columns (Qiagen), analyzed on an ABI 3130xL genetic analyzer (Applied Biosystems) with peak positions identified by using a set of X-rhodamine (ROX)-labeled MapMarker1000 molecular weight standards (BioVentures). The raw capillary electrophoresis data was processed using Attagraph software (Attagene).

| Compound | outcome | AC50 |
| --- | --- | --- |
| O=[N+]([O-])c1cc([As](=O)(O)O)ccc1O | inactive |  |
| CC(=O)CN(CC(C)=O)N=O | inactive |  |
| CCN(CC)C(=O)C(Cl)=C(C)OP(=O)(OC)OC | inactive |  |
| O=[N+]([O-])c1ccc(Nc2ccccc2)cc1 |  | 12.3 µM (active) |
| C=C(C)C(=O)OCCCCOC(=O)C(=C)C | inactive |  |
| O=S(=O)(F)C(F)(F)C(F)(F)C(F)(F)C(F)(F)F | inactive |  |
| Cc1ccccc1OP(=O)(Oc1ccccc1)Oc1ccccc1 |  | 0.736 µM (active) |
| CC(C)[C@H](C(=O)OC(C#N)c1cccc(Oc2ccccc2)c1)c1ccc(OC(F)F)cc1 (stereo not given in full) |  | 0.693 µM (active) |
| CN(C)c1ccc(N=O)cc1 | inactive |  |
| Cc1ccccc1OP(=O)(Oc1ccccc1C)Oc1ccccc1C |  | 0.0985 µM (active) |
| O=C(NC(=O)c1c(F)cccc1F)Nc1cc(Cl)c(Oc2ncc(C(F)(F)F)cc2Cl)c(Cl)c1 | inactive |  |
| Oc1c(Cl)cc(Cl)cc1Cl | inactive |  |
| O=C(NC(=O)c1c(F)cccc1F)Nc1cc(Cl)c(F)c(Cl)c1F | inactive |  |
| C=C(C)[C@@H]1CC=C(C=O)CC1 |  | 11 µM (active) |
| O=C(O)CC(O)(CC(=O)O)C(=O)O | inactive |  |
| CC(C)C(C)(N)C#N (stereo not given) | inactive |  |
| O=S(=O)(Oc1ccc(Cl)cc1)c1ccc(Cl)cc1 |  | 4.68 µM (active) |
| CC[N+](CC)(CC)CC | inactive |  |
| Cc1ccc(OP(=O)(Oc2ccc(C)cc2C)Oc2ccc(C)cc2C)c(C)c1 |  | 0.0821 µM (active) |
| CCCCCCCCCCCCOS(=O)(=O)O | inactive |  |

| Compound | outcome | AC50 |
| --- | --- | --- |
| O=C(N[C@H]1CN2CCC1CC2)c1ccc2c(c1)OCCO2 | inactive |  |
| O=NN1CCCCCC1 | inactive |  |
| N#CCC#N | inactive |  |
| C[As+](C)(C)CC(=O)[O-] | inactive |  |
| O=C(O)c1cc(I)cc(I)c1I | inactive |  |
| CCOP(=S)(OCC)O/N=C(\C#N)c1ccccc1 |  | 1.54 µM (active) |
| CCOP(=S)(OCC)Oc1ccc(Cl)cc1Cl |  | 3.85 µM (active) |
| CCOC(=O)CCN(SN(C)C(=O)Oc1cccc2c1OC(C)(C)C2)C(C)C |  | 14.5 µM (active) |
| c1ccc(-c2cccc(-c3ccccc3)c2)cc1 |  | 11.5 µM (active) |
| CCCCN(CCCC)C(=S)[S-].CCCCN(CCCC)C(=S)[S-].[Ni+2] |  | 2.73 µM (active) |
| O=S1OC[C@@H]2[C@H](CO1)[C@]1(Cl)C(Cl)=C(Cl)[C@@]2(Cl)C1(Cl)Cl (stereo not given in full) |  | 4.5 µM (active) |
| CCCCCCCCCCCCc1cccc(S(=O)(=O)O)c1 | inactive |  |
| NNCCO | inactive |  |
| CC(c1ccccc1)(c1ccc(O)cc1)c1ccc(O)cc1 |  | 2.54 µM (active) |
| C[CH2][Hg][S]c1ccccc1C(=O)O | inactive |  |
| Nc1cccnc1 | inactive |  |
| CC(F)(F)CC(F)(F)F | inactive |  |
| c1csc(-c2ccc(-c3cccs3)s2)c1 |  | 8.5 µM (active) |
| Brc1c(Br)c(Br)c(Oc2c(Br)c(Br)c(Br)c(Br)c2Br)c(Br)c1Br | inactive |  |
| O=c1[nH]c2ccccc2n1C1CCN(CCCC(c2ccc(F)cc2)c2ccc(F)cc2)CC1 | inactive |  |
